# Experimental data reported in the supplement of paper PMC6555819.
# Experiments:
# Assay in all cases: PBM binding z-score (relative to random genomic background probes); higher = stronger binding; sequences stand for … in GC…GCGATTGACAGCGTAGAATGAAGG
# [1] = test system: RARb homodimer (NR concentration 270 nM)
# Procedure, shortened: (§1)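 Custom Agilent 4×180K protein-binding microarrays carried double-stranded probes, each with a 34-nt variable region. These regions held direct-repeat seeds, single-nucleotide variants, half-site ablations and random human genomic background sequences. Ligand-free nuclear receptor dimers were incubated on the arrays for 1 h, antibodies against each partner (one per run) detected binding, and scanned fluorescence was regression-normalized. Binding z-scores take the random background probes as reference.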
# [2] = test system: RARg:RXRa (NR concentration 270 nM, RXRa partner concentration 90 nM)
# Procedure, shortened: as §1
# [3] = test system: RARg homodimer (NR concentration 270 nM)
# Procedure, shortened: as §1
# [4] = test system: RXRa DBDmut IVT, anti-RXR (DBD mutation: RXRa K156A/R161A, NR concentration 90 nM)
# Procedure, shortened: as §1
# [5] = test system: RXRa homodimer (NR concentration 180 nM)
# Procedure, shortened: as §1
# [6] = test system: THRa:RXRa (NR concentration 90 nM, RXRa partner concentration 90 nM)
# Procedure, shortened: as §1
# [7] = test system: THRa homodimer (NR concentration 90 nM)
# Procedure, shortened: as §1
# [8] = test system: VDR:RXRa (NR concentration 270 nM, RXRa partner concentration 90 nM)
# Procedure, shortened: as §1
# [9] = test system: VDR homodimer (NR concentration 270 nM)
# Procedure, shortened: as §1
Sequence,PBM binding z-score [1],PBM binding z-score [2],PBM binding z-score [3],PBM binding z-score [4],PBM binding z-score [5],PBM binding z-score [6],PBM binding z-score [7],PBM binding z-score [8],PBM binding z-score [9]
CTCGAAAGGTCGGTTGAGGTGAGTTTACGGATAA,2.53,2.78,2.96,1.27,2.12,4.97,1.31,3.29,2.25
TCCAGTAGGTTACCAATGGGGCATTCAGCTTTCT,0.751,1.45,0.608,0.663,0.815,0.145,-0.653,0.0983,-0.528
CCGCGGAGGACAACAGGAGGTCAGAGCTGCCAGA,3.47,3.63,3.65,0.503,1.98,2.83,1.18,1.8,1.55
ACAGAGAGGTGAGTGAAGGTAACTCAGCTGGACG,0.91,0.89,1.24,-0.227,0.647,2.59,0.294,0.13,-0.548
CATACAGGGTCAGCTAGGCCAGAGTAGGGACGGC,3.14,4.44,4.26,1.44,4.42,3.1,0.753,3.8,1.32
GATACAGGTTCAGCTAGAGGCCAGAGTATGGAAA,1.13,4.48,1.11,3.05,1.33,1.16,-0.412,2.28,2.29
AGTCAAAGTTCGCTAGGTAACGTAAGATTCAGCT,0.79,1.41,1.49,1.92,0.868,0.668,-0.0669,0.489,0.872
ATCTCTAGGTAAAGATAGTTCAGCGAATGCAAAT,1.42,0.793,0.971,-0.00603,0.377,0.867,-0.0177,1.08,0.508
TCGAGTATGTTAGGGGCATTCAGAATGGCGTCGA,0.285,-0.134,-0.085,1.26,0.27,0.709,-0.0845,0.88,1.66
GCTGCTAGATCAACTGATGGTCAGCTAAAGCTCG,-0.449,-0.186,-0.352,-0.229,-0.482,-0.352,-1.12,-0.766,-0.805
ATCGAAAGGTCGACGAGGTGAGTTTACACCGTTT,3.04,4.11,3.94,1.48,4.05,3.8,0.782,5.25,2.35
TAATATAGGTAAATGCTAGGTGAAAGTCCGATCT,0.28,0.642,0.601,0.344,0.568,1.4,0.419,0.36,0.275
CCTCGGAGGACACAAGGTCAGAGCTGTCCGCTTT,3.68,3.85,3.74,0.757,2.07,3.65,1.57,1.88,0.992
AGAACGAGGGCACACTGAGTTGATAGCAGAGTAG,1.02,1.64,1.91,2.1,1.24,1.72,0.167,2.15,1.78
GCTGCTAGGTCACGTTGGTCAGCTAACGGGTACG,3.68,4.37,5.6,1.5,3.09,3.38,1.79,2.29,0.836
TCTTGTAGATCAAGTAGGTTAAGAAAGCCTGAGT,0.305,0.0366,-0.106,0.547,0.304,0.372,-0.238,0.698,0.191
TGAATGAGGTTATAAGACCAGGGAACGTTGCAAA,0.0287,1.39,0.814,0.698,1.99,1.77,-0.0902,0.916,0.336
CCGACTGGGGCAAGGTTACTATAACGCACAGCCA,1.04,0.944,1.12,-0.108,0.985,0.939,0.2,0.0885,0.00113
ACCAGTTGGTCAGCTGAGGTCACACACAATTCGG,4.44,4.2,4.52,1.29,4.27,5.07,5,4.45,3.47
AGTTACGGGTCAACGAGGTTATAGCACGCGTATA,3.88,5.45,5.57,2.14,6.14,3.97,1.18,7.65,3.49
ACTAGTTGGTCAGCAGAGGTCACACACAATTCGG,5.13,5.03,5.13,1.14,5.43,4.52,2.95,4.87,3.3
CAAACTAGGTCTCCGGAAGGTCAAAGTCCGCATG,4.17,4.36,3.46,0.358,3.68,2.88,1.4,3.06,1.84
CCTACTGGGCCATTCGGAGGTCATTGATCATATG,3.37,3.59,2.55,0.347,2.38,2.83,1.58,3.03,3.03
ATATGTAGGTTACATCCGGGCCATTCAGGCTATG,0.788,1.35,0.995,0.497,0.936,2.04,0.851,0.659,0.406
CGAACGAAGGCATGAGTTGATAGCAAATGCCGAT,-0.914,-0.373,-0.278,-0.249,-0.113,-0.643,-0.827,-0.373,-0.193
CAAACTACGTCAAGAGGTCAAAGTCCGCTTCCCG,4.32,5.45,4.73,2.5,6.72,3.72,1.78,5.03,4.48

Sequence,PBM binding z-score [1],PBM binding z-score [2],PBM binding z-score [3],PBM binding z-score [4],PBM binding z-score [5],PBM binding z-score [6],PBM binding z-score [7],PBM binding z-score [8],PBM binding z-score [9]
TCACATAGGTAAACAGGTGAAAGTCCGTAAGTTA,0.832,0.608,0.415,0.731,1.12,0.714,0.454,0.849,0.318
GATGCTAGGTCAACTGATGGTCAGCTAAAGCTCG,3.45,5.12,5.33,1.06,2.84,2.98,0.992,1.69,-0.0193
TATACAGGGTCAAAGGCCAGACTACGAATGTCGA,3.59,5.73,5.23,3.01,6.99,3.6,0.88,4.68,2.33
CAGCCTAGGTCAGGACCAGTATAGGAGGAACGTT,1.97,2.81,3.89,-0.0885,1.7,1.94,0.463,0.522,-0.0387
CGTCAAAGTTCAACTAAGGTAAAGTAAAGCACGC,3.97,6.03,6.89,3.88,5.08,5.01,1.49,4.64,3.59
CGTCCAAGGCCAATGCTAGGTCAGTGAAAGCATT,2.64,2.16,1.94,0.513,0.218,2,0.569,0.034,0.135
TCTTATAGGTAAATGCTAGGTGAAAGTCCGATCT,0.569,0.602,0.586,1.88,0.669,1.52,0.924,0.709,0.694
ACTTACGGGTCAACGCGGTTATAGCACGCGTATA,3.18,5.42,5.07,1.88,5.68,2.97,0.345,6.31,1.45
AGAATGAGGTTATTAAGATCATGGAATTGCGGTC,0.78,1.25,0.948,1.87,1.73,2.17,0.524,3.3,1.5
GATACTGGGTCAAGGCCAGAGTACGCGTATTGAT,2.91,3.4,3.58,-0.138,2.62,2.09,0.289,1.46,0.679
GCGACTGGGTCAAAGCAGGTTACCATAAGGTTGG,2.76,3.65,3.32,0.713,3.11,4.65,0.279,3.06,0.45
GGAACGAGGGCAAGTAGATAGCAGAGTTTGATGG,1.26,1.3,1.91,1.7,0.888,0.882,-0.115,0.536,1.29
ATACCAATGTGATCGTGAGGTCGTTGATACTAAC,0.979,0.681,0.227,0.777,1.06,2.45,2.24,1.62,2.83
ACTAGCACGCCAAGGGTCACTCAAGATTAGTCCG,3.93,3.88,3.91,1.02,3.73,2.86,0.515,2.97,1.49
AGAATGAGGTTAAGATCTGGGAAACAGAATACAT,0.808,2.11,1.54,1.04,2.48,2.26,0.582,1.13,0.27
AGAATGAGGTTAAGATCAGCGAAACAGAATACAT,0.64,1.9,1.45,0.594,2.39,2.27,0.587,0.872,0.524
CCTATTAGTTGACCATATGGGCAACCGAAGCTCG,0.53,0.405,0.481,0.486,0.208,0.00602,0.303,0.234,0.527
ATCCAAAGGTCGTGAGGTGAGTATACAGAAAGGC,3.47,5.02,4.46,1.72,5.91,3.66,1.97,3.91,1.63
CGTCCACGGTCAATGCTAGGTCAGTGAAAGCATT,3.02,3.59,3.1,0.356,0.354,2.12,0.347,0.36,-0.19
TCTATTGGTTGATTAGGGCAACCGAAACAGCGGA,0.698,0.341,0.499,0.712,0.317,0.871,0.352,0.547,0.054
CGACCAAGGTCAATGCTAGGTCAGTGAAAGCATT,4.82,7.46,6.84,3.44,5.73,4.18,2.25,4.69,2.89
ACTATTAGTTGACTTAGGGGAACCGATACGACGC,0.325,0.568,0.663,1.15,0.583,1.11,0.616,0.378,0.357
CAGCCTAGGTCAGGGCCAGTGTAGGAGGAACGTT,2.75,2.76,3.69,-0.674,1.58,2.17,0.608,0.257,-0.169
ATATGTAGGTTAGCTGGGGCCATTCAGACTAGGC,1.17,0.84,0.74,0.565,0.845,4.13,0.768,1.97,0.832
CCGATTAGGTTATGGGGCATTCAGGCAACGGTGA,1.11,0.701,0.783,0.4,0.612,1.19,0.572,0.0574,0.143
GCTAGTTGGTCAGTAAAAGGTCAAACACCGGTCG,5.05,5.65,4.86,0.64,5.59,3.51,1.2,4.29,1.98
